40 compounds from PubChem BioAssay (Tox21) can be followed below.

Active and inactive are the calls of the source. Entries that show only a call come without a potency. Unless noted, the call rests on the fitted dose curve.

Chain of KiSS-1 receptor (Homo sapiens) (Q969F8 whole entry, looked up): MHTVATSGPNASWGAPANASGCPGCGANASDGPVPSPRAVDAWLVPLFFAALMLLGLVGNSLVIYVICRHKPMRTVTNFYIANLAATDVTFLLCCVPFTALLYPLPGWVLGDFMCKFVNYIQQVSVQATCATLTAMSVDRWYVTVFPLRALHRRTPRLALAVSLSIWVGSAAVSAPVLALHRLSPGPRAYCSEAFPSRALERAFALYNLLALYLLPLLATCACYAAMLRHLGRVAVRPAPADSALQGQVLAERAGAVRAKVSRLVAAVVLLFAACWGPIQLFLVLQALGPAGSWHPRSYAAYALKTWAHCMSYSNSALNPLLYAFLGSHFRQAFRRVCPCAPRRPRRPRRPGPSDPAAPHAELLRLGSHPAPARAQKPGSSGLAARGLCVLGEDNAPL

The first assay addresses KiSS-1 receptor (Homo sapiens) (UniProt Q969F8). Briefly: Human kisspeptin (KISS1R) small molecule agonists, calcium flux assay in KISS1R-HEK293 cells (AID 1920064; active means well fitted activation curve with a large enough effect in the repeat runs). As to conditions: KISS1R-HEK293, calcium flux fluorescence, agonist; series mostly up to 76.8 µM. The gist of the method:
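Cell line: HEK293, stable human KISS1R. Dye loading 1 h at 37 C after 18 h culture. Read: kinetic fluorescence, 480/540 nm, 3 min at 1 s intervals.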
A general note: A change in cytosolic calcium serves as a functional read-out for many receptors and channels.
Consider `N#Cc1ccccc1`, for which the Potency entry was “inactive”.

Regarding `C=C(CC(=O)O)C(=O)O`, the Potency entry was “inactive”.

Turning to `O=C(OCC1CCC2OC2C1)C1CCC2OC2C1` (stereo not given), the Potency entry is “inactive”.

For `CC(=O)NS(=O)(=O)c1ccc(N)cc1`, the Potency entry is “inactive”.

As to `Cc1cc(CC(=O)O)n(C)c1C(=O)c1ccc(Cl)cc1`, the Potency entry was “inactive”.

`CCCCNS(=O)(=O)c1ccccc1`: the Potency result is “inactive”.

As for `C[C@]12C=CC(=O)C=C1CC[C@H]1[C@@H]3C[C@@H](O)[C@](O)(C(=O)CO)[C@@]3(C)C[C@H](O)[C@@]12F`, the Potency entry was “inactive”.

Consider `Cc1cc(C)c(O)c(C)c1`, for which the Potency result is “inactive”.

For `Nc1ccc(S(=O)(=O)Nc2cnc3ccccc3n2)cc1`, the Potency result is “inactive”.

With `COC(=O)[C@H]1[C@H]2C[C@@H]3c4[nH]c5cc(OC)ccc5c4CCN3C[C@H]2C[C@@H](OC(=O)c2cc(OC)c(OC)c(OC)c2)[C@@H]1OC`, the Potency result was “inactive”.

Turning to `CN(C)c1ccc(C(=C2C=CC(=[N+](C)C)C=C2)c2ccccc2)cc1`, the Potency entry was “inactive”.

In the case of `c1ccc2cc(Nc3ccc(Nc4ccc5ccccc5c4)cc3)ccc2c1`, the Potency entry is “inactive”.

Consider `COCCc1ccc(OCC(O)CNC(C)C)cc1` (stereo not given), for which the Potency result was “inactive”.

For `COc1ccc([C@@H]2CC(=O)c3c(O)cc(O[C@@H]4O[C@H](CO[C@@H]5O[C@@H](C)[C@H](O)[C@@H](O)[C@H]5O)[C@@H](O)[C@H](O)[C@H]4O)cc3O2)cc1OC`, the Potency entry was “inactive”.

On to `CC(=O)N[C@@H](CS)C(=O)O`, for which the Potency entry is “inactive”.

Consider `OCC1CCCO1` (stereo not given), for which the Potency entry was “inactive”.

As for `CC(=O)OCc1ccc2c(c1)OCO2`, the Potency result is “inactive”.

In the case of `Cc1cc(C)c(C)cc1C`, the Potency entry was “inactive”.

Turning to `Oc1c(Cl)cc(Cl)c(Cl)c1Cl`, the Potency entry was “inactive”.

In the case of `CC1(C)C(=O)N(Cl)C(=O)N1Cl`, the Potency result is “inactive”.

Turning to `Cc1ccc(C)c(O)c1`, the Potency result is “inactive”.

As for `NC(N)=S`, the Potency entry was “inactive”.

Consider `CCCCCCCCCCO`, for which the Potency result was “inactive”.

`OCCOCCOCCOCCO`: the Potency entry is “inactive”.

In the case of `O=c1cc[nH]c(=S)[nH]1`, the Potency entry was “inactive”.

Turning to `CCCCCCCCCCCCCC(=O)O`, the Potency result was “inactive”.

As for `O=S(=O)(O)c1ccc2cc(O)ccc2c1`, the Potency entry was “inactive”.

Consider `Oc1ccc(Cc2ccccc2O)cc1`, for which the Potency result is “inactive”.

For `ClC1=C(Cl)C(Cl)(Cl)C(Cl)=C1Cl`, the Potency result is “inactive”.

Take `CC1(C)[C@@H]2CC[C@@]1(C)C(=O)C2`: the Potency result was “inactive”.

For `CCOC(=O)CC(=O)OCC`, the Potency entry is “inactive”.

`CCCCOCCOCCOC(C)=O`: the Potency entry is “inactive”.

Consider `CCn1c2ccccc2c2cc(N)ccc21`, for which the Potency result is “inactive”.

`CC(=O)CC(=O)N(C)C`: the Potency result is “inactive”.

Consider `C=CCCCCCCCCCC`, for which the Potency entry was “inactive”.

Consider `CC1=C(/C=C/C(C)=C/C=C/C(C)=C/C(=O)O)C(C)(C)CCC1`, for which the Potency entry is “inactive”.

With `CCCCCNCCCCC`, the Potency entry was “inactive”.

Consider `O=C(CC(C(=O)OC1CCCCC1)S(=O)(=O)O)OC1CCCCC1` (stereo not given), for which the Potency entry was “inactive”.

Turning to `CN(C)CCOC(=O)COc1ccc(Cl)cc1`, the Potency result was “inactive”.

Turning to `CCCN(CCC)C(=O)SCC`, the Potency result is “inactive”.

Test system in a further assay: not listed separately
The assay is described as follows: G protein-coupled receptor (GPCR) small molecule agonists, calcium flux assay: HEK293 wild type cell line counter screen (AID 1920065). As to conditions: HEK293 WT calcium flux, fluorescence, agonist mode; series mostly up to 57.6 µM. The gist of the method: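 Tox21 10K compounds, 15 concentrations each in triplicate, pin-transferred in DMSO onto dye-loaded cells; kinetic read at 480/540 nm for 3 min, 1 s intervals.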
Take `N#Cc1ccccc1`: the Potency result is “inactive”.

`C=C(CC(=O)O)C(=O)O`: the Potency result was “inactive”.

With `O=C(OCC1CCC2OC2C1)C1CCC2OC2C1` (stereo not given), the Potency entry was “inactive”.

With `CC(=O)NS(=O)(=O)c1ccc(N)cc1`, the Potency entry is “inactive”.

In the case of `Cc1cc(CC(=O)O)n(C)c1C(=O)c1ccc(Cl)cc1`, the Potency result was “inactive”.

Turning to `CCCCNS(=O)(=O)c1ccccc1`, the Potency result was “inactive”.

Turning to `C[C@]12C=CC(=O)C=C1CC[C@H]1[C@@H]3C[C@@H](O)[C@](O)(C(=O)CO)[C@@]3(C)C[C@H](O)[C@@]12F`, the Potency entry was “inactive”.

Consider `Cc1cc(C)c(O)c(C)c1`, for which the Potency entry is “inactive”.

In the case of `Nc1ccc(S(=O)(=O)Nc2cnc3ccccc3n2)cc1`, the Potency entry is “inactive”.

Take `COC(=O)[C@H]1[C@H]2C[C@@H]3c4[nH]c5cc(OC)ccc5c4CCN3C[C@H]2C[C@@H](OC(=O)c2cc(OC)c(OC)c(OC)c2)[C@@H]1OC`: the Potency result is “inactive”.

Regarding `CN(C)c1ccc(C(=C2C=CC(=[N+](C)C)C=C2)c2ccccc2)cc1`, the Potency entry is “inactive”.

For `c1ccc2cc(Nc3ccc(Nc4ccc5ccccc5c4)cc3)ccc2c1`, the Potency entry was “inactive”.

Take `COCCc1ccc(OCC(O)CNC(C)C)cc1` (stereo not given): the Potency entry is “inactive”.

`COc1ccc([C@@H]2CC(=O)c3c(O)cc(O[C@@H]4O[C@H](CO[C@@H]5O[C@@H](C)[C@H](O)[C@@H](O)[C@H]5O)[C@@H](O)[C@H](O)[C@H]4O)cc3O2)cc1OC`: the Potency entry is “inactive”.

Turning to `CC(=O)N[C@@H](CS)C(=O)O`, the Potency entry is “inactive”.

For the compound `OCC1CCCO1` (stereo not given), the Potency result was “inactive”.

On to `CC(=O)OCc1ccc2c(c1)OCO2`, for which the Potency entry was “inactive”.

For `Cc1cc(C)c(C)cc1C`, the Potency entry is “inactive”.

As to `Oc1c(Cl)cc(Cl)c(Cl)c1Cl`, the Potency entry is “inactive”.

For the compound `CC1(C)C(=O)N(Cl)C(=O)N1Cl`, the Potency result is “inactive”.

Turning to `Cc1ccc(C)c(O)c1`, the Potency result was “inactive”.

As to `NC(N)=S`, the Potency entry was “inactive”.

`CCCCCCCCCCO`: the Potency entry was “inactive”.

For `OCCOCCOCCOCCO`, the Potency result was “inactive”.

For the compound `O=c1cc[nH]c(=S)[nH]1`, the Potency entry was “inactive”.

Turning to `CCCCCCCCCCCCCC(=O)O`, the Potency result is “inactive”.

For the compound `O=S(=O)(O)c1ccc2cc(O)ccc2c1`, the Potency entry was “inactive”.

For `Oc1ccc(Cc2ccccc2O)cc1`, the Potency entry is “inactive”.

For the compound `ClC1=C(Cl)C(Cl)(Cl)C(Cl)=C1Cl`, the Potency entry is “inactive”.

For `CC1(C)[C@@H]2CC[C@@]1(C)C(=O)C2`, the Potency entry is “inactive”.

Regarding `CCOC(=O)CC(=O)OCC`, the Potency result is “inactive”.

In the case of `CCCCOCCOCCOC(C)=O`, the Potency result is “inactive”.

In the case of `CCn1c2ccccc2c2cc(N)ccc21`, the Potency result was “inactive”.

Turning to `CC(=O)CC(=O)N(C)C`, the Potency result was “inactive”.

In the case of `C=CCCCCCCCCCC`, the Potency result is “inactive”.

For `CC1=C(/C=C/C(C)=C/C=C/C(C)=C/C(=O)O)C(C)(C)CCC1`, the Potency result was “inactive”.

In the case of `CCCCCNCCCCC`, the Potency entry is “inactive”.

As for `O=C(CC(C(=O)OC1CCCCC1)S(=O)(=O)O)OC1CCCCC1` (stereo not given), the Potency result was “inactive”.

With `CN(C)CCOC(=O)COc1ccc(Cl)cc1`, the Potency entry is “inactive”.

As for `CCCN(CCC)C(=O)SCC`, the Potency entry is “inactive”.
